These results are taken from publication PMC7862700, “An all-to-all approach to the identification of sequence-specific readers for epigenetic DNA modifications on cytosine”.

Common to all, as to assay: DAPPL (digital affinity profiling via proximity ligation, sequencing); 10 mM Tris-HCl pH 7.5, 50 mM NaCl, 1 mM DTT, 4% glycerol, room temperature, 30 min; GST-TFs on glutathione beads, 16-mer random dsDNA library, 0.1% formaldehyde crosslink after washing; high values mean tight binding
One assay deals with T1, FLI1 (Homo sapiens, UniProt Q01543 1-452).
T1 sequence: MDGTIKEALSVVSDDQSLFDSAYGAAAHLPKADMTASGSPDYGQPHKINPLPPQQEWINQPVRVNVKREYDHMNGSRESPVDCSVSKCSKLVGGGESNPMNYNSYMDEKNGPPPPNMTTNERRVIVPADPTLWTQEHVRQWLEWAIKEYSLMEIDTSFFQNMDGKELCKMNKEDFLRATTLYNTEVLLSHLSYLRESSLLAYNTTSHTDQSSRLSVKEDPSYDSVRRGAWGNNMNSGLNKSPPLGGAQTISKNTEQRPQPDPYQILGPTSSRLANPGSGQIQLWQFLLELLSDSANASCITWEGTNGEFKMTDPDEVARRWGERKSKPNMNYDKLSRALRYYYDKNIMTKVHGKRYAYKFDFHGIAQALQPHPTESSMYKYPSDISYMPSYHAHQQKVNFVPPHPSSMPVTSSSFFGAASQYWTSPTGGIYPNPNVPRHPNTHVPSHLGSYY
The note with it: protein: recombinant; tags: N-terminal GST; dsDNA, one strand shown. The procedure, abridged:
(§1)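 The binding signal reported is, for every hexamer, its read frequency for a factor over its read frequency for the tag-only sample. Reads came from pools of yeast-expressed, GST-fused human transcription factors on glutathione beads, barcoded with DNA and mixed with that sample, which were incubated with 200 nmole of a random double-stranded 16-mer DNA library in Tris/NaCl/DTT/glycerol buffer at room temperature for 30 min. After washing, the pools were crosslinked with 0.1% formaldehyde, proximity-ligated with BsaI/T4 ligase for 1 h at 37 °C, PCR-amplified and sequenced on an Illumina NextSeq500.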

In a further assay the target is T2, ELK1 (Homo sapiens, UniProt P19419 1-428).
T2 sequence: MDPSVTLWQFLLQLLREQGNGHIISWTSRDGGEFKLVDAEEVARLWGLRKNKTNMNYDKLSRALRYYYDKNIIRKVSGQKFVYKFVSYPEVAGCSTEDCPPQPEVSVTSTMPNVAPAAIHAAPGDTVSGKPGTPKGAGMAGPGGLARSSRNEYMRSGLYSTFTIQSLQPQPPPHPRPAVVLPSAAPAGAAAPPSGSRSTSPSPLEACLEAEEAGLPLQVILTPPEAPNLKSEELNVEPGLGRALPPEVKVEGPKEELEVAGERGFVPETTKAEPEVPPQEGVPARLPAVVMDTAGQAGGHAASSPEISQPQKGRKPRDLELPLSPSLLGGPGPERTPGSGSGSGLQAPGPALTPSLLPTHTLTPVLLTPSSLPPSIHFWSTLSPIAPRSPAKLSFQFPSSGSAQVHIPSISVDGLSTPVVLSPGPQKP
The note with it: protein: recombinant; tags: N-terminal GST; dsDNA, one strand shown. The method in brief: as §1

Another assay addresses T3, GABPA (Homo sapiens, UniProt Q06546 1-454).
T3 sequence: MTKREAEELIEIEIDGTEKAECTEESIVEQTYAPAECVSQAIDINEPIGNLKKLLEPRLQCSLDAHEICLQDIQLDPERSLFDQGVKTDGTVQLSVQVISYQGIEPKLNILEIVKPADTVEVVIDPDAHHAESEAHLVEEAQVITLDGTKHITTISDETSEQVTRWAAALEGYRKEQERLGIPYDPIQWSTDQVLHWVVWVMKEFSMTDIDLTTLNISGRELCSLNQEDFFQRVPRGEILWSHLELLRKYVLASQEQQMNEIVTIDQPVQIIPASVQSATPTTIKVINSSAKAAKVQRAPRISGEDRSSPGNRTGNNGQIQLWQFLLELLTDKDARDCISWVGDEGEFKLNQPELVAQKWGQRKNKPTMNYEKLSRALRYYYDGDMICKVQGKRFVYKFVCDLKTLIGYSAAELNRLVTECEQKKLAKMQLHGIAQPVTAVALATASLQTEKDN
The note with it: protein: recombinant; tags: N-terminal GST; dsDNA, one strand shown. The procedure, abridged:
as §1

A further assay addresses T4, ERG (Homo sapiens, UniProt P11308 1-479).
T4 sequence: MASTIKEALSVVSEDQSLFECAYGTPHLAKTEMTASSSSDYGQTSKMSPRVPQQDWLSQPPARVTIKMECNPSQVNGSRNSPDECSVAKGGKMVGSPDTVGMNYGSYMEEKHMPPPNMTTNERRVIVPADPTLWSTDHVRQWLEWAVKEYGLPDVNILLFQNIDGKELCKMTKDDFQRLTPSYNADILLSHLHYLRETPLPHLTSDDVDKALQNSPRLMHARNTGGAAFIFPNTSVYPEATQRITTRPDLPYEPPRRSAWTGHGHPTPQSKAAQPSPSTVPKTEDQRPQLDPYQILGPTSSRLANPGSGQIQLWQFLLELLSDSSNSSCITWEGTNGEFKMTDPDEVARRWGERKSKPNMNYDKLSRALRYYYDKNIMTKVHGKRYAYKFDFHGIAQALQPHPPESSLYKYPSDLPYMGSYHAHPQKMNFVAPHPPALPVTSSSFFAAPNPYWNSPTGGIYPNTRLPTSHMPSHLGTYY
The note with it: protein: recombinant; tags: N-terminal GST; dsDNA, one strand shown. The method in brief:
as §1

In the next assay the target is ELF1 (Homo sapiens, UniProt P32519 1-619). The note with it: protein: recombinant; tags: N-terminal GST; dsDNA, one strand shown. The procedure, abridged: as §1
The next assay concerns the target T5, EHF (Homo sapiens, UniProt Q9NZC4 1-300).
T5 sequence: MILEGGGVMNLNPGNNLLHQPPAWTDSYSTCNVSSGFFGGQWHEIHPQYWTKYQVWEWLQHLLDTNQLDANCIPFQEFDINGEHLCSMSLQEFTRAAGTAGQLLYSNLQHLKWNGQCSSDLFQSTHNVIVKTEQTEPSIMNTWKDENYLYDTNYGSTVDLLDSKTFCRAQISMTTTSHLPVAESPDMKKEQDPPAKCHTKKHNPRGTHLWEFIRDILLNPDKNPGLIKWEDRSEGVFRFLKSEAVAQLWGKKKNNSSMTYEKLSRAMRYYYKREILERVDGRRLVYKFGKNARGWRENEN
The note with it: protein: recombinant; tags: N-terminal GST; dsDNA, one strand shown. The method in brief:
as §1

A further assay concerns the target SPI1 (Homo sapiens, UniProt P17947 1-270). The note with it: protein: recombinant; tags: N-terminal GST; dsDNA, one strand shown. The procedure, abridged: as §1
The next assay has as its target SPIB (Homo sapiens, UniProt Q01892 1-262). The note with it: protein: recombinant; tags: N-terminal GST; dsDNA, one strand shown. The procedure, abridged:
as §1

For another assay, the target named is T6, ELK3 (Homo sapiens, UniProt P41970 1-407).
T6 sequence: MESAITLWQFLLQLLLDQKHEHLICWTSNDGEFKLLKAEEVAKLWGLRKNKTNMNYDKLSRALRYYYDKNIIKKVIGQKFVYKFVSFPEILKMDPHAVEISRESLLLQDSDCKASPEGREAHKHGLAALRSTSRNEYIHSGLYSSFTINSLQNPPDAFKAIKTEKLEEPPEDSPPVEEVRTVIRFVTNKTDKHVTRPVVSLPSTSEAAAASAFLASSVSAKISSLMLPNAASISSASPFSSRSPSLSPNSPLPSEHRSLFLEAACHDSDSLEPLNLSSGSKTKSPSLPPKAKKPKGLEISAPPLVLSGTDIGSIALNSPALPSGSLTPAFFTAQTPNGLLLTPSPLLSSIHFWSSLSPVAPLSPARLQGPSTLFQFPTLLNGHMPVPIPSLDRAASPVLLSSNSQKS
The note with it: protein: recombinant; tags: N-terminal GST; dsDNA, one strand shown. The procedure, abridged:
as §1

In the next assay the target is T7, FEV (Homo sapiens, UniProt Q99581 1-238).
T7 sequence: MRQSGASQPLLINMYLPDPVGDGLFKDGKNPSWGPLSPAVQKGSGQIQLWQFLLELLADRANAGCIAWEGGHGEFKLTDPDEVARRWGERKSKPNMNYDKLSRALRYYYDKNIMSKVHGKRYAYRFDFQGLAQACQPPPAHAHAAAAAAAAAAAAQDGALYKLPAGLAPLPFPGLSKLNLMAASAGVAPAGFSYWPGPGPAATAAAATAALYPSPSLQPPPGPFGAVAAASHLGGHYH
The note with it: protein: recombinant; tags: N-terminal GST; dsDNA, one strand shown. The procedure, abridged:
as §1

For the next assay, the target named is ETV5 (Homo sapiens, UniProt P41161 1-510). The note with it: protein: recombinant; tags: N-terminal GST; dsDNA, one strand shown. The procedure, abridged: as §1
In another assay the target is HSF1 (Homo sapiens, UniProt Q00613 1-529). The note with it: protein: recombinant; tags: N-terminal GST; chain copies: 3; dsDNA, one strand shown. The procedure, abridged: as §1
A further assay has as its target T8, SPIC (Homo sapiens, UniProt Q8N5J4 1-248).
T8 sequence: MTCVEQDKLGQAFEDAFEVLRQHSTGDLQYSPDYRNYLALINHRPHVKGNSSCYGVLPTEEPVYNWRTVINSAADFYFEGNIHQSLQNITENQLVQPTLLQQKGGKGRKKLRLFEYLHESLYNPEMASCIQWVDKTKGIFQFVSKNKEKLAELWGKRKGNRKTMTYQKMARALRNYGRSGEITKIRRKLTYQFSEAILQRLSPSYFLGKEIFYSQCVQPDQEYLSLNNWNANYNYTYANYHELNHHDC
The note with it: protein: recombinant; tags: N-terminal GST; dsDNA, one strand shown. The method in brief: as §1

In another assay the target is ELF4 (Homo sapiens, UniProt Q99607 1-663). The note with it: protein: recombinant; tags: N-terminal GST; dsDNA, one strand shown. The method in brief: as §1
Another assay has as its target T9, ELK4 (Homo sapiens, UniProt P28324-2 1-405).
T9 sequence: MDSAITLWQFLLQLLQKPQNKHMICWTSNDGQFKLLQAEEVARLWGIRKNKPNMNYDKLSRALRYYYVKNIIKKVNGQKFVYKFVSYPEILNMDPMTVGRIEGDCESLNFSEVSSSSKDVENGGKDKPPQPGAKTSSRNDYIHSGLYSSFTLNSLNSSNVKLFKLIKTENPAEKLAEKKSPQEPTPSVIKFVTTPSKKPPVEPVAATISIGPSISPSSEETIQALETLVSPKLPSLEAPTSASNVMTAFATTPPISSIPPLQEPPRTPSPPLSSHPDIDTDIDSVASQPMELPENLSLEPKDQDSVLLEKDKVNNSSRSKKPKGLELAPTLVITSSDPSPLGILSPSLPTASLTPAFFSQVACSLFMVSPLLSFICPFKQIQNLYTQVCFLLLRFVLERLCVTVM
The note with it: protein: recombinant; tags: N-terminal GST; dsDNA, one strand shown. The method in brief:
as §1

The next assay deals with T10, ELF3 (Homo sapiens, UniProt P78545 1-371).
T10 sequence: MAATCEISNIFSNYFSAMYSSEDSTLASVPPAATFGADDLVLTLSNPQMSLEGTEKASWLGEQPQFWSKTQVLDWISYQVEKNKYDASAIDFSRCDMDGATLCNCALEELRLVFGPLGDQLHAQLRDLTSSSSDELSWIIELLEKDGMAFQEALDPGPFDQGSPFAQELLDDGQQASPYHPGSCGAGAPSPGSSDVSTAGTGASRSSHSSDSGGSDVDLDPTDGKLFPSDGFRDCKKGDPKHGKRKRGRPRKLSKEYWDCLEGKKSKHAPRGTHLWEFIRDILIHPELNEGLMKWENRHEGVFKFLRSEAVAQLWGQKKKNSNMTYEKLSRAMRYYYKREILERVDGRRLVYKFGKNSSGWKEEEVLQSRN
The note with it: protein: recombinant; tags: N-terminal GST; dsDNA, one strand shown. The method in brief:
as §1

For a further assay, the target named is CRX (Homo sapiens, UniProt O43186 1-299). The note with it: protein: recombinant; tags: N-terminal GST; dsDNA, one strand shown. The procedure, abridged: as §1
In a further assay the target is ETV1 (Homo sapiens, UniProt P50549 1-477). The note with it: protein: recombinant; tags: N-terminal GST; dsDNA, one strand shown. The procedure, abridged: as §1
Chain of ETV1 (P50549 whole entry): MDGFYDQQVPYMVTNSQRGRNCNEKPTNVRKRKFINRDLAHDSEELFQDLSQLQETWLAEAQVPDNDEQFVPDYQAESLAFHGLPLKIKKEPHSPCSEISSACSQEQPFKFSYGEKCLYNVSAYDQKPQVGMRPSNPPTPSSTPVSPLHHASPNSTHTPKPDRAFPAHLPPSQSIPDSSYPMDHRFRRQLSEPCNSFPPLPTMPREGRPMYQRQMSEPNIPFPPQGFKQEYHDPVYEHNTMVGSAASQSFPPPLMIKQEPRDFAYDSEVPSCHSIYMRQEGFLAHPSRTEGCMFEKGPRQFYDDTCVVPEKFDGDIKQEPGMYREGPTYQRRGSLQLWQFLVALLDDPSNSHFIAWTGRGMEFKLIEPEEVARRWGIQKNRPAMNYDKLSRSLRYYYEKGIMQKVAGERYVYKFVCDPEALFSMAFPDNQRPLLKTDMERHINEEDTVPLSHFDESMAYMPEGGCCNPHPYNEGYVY

Chain of HSF1 (Q00613 whole entry): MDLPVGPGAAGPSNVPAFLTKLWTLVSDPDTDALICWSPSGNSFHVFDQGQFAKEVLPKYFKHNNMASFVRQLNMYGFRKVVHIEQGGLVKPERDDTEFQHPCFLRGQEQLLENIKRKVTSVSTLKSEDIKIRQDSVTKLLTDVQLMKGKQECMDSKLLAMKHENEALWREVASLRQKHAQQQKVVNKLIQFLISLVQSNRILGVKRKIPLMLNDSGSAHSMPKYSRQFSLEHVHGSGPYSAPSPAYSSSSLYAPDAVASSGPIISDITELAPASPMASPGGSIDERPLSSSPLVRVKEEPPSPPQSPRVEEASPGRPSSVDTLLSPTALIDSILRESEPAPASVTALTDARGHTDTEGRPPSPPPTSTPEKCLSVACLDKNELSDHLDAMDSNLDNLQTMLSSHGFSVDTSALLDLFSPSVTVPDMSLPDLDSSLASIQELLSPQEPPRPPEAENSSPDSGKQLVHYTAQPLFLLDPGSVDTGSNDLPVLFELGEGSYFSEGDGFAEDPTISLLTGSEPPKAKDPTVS
Chain of ELF1 (P32519 whole entry): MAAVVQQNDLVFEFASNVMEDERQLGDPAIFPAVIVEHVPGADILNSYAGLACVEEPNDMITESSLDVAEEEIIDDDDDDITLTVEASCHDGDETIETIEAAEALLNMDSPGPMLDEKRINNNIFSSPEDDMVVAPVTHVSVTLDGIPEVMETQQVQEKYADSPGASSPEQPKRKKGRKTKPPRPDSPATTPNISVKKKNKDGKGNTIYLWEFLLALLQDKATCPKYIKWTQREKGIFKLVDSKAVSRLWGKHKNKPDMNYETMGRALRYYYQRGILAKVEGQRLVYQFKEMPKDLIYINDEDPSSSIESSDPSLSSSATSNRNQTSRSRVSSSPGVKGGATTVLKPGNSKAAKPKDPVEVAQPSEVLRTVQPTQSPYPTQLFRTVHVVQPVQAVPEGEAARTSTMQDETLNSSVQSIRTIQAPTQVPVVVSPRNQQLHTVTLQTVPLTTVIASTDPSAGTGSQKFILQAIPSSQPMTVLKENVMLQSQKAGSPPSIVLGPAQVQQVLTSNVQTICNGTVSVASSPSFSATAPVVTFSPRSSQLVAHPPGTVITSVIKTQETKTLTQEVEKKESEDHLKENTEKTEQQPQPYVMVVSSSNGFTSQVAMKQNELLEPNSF
Chain of SPIB (Q01892 whole entry): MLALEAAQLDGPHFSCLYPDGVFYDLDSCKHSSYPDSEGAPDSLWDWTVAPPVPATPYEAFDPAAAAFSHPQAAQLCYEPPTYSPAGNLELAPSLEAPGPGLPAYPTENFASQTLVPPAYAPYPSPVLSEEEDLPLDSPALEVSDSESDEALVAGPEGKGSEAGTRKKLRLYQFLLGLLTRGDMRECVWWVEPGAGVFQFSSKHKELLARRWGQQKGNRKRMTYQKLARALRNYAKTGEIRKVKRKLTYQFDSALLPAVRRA
Chain of ETV5 (P41161 whole entry): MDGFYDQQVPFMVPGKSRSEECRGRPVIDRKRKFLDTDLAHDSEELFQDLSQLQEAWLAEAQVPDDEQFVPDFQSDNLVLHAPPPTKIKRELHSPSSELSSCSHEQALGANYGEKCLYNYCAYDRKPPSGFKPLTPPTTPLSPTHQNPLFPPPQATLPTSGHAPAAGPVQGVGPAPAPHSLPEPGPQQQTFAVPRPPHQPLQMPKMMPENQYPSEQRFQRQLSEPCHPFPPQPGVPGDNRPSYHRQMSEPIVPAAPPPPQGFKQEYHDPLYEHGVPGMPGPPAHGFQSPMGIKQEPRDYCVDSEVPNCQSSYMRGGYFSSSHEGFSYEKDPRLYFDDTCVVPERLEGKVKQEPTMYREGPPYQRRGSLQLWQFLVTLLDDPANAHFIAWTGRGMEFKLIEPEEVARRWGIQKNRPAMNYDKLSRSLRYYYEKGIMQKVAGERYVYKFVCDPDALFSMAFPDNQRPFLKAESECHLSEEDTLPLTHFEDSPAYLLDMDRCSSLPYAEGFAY
Chain of ELF4 (Q99607 whole entry): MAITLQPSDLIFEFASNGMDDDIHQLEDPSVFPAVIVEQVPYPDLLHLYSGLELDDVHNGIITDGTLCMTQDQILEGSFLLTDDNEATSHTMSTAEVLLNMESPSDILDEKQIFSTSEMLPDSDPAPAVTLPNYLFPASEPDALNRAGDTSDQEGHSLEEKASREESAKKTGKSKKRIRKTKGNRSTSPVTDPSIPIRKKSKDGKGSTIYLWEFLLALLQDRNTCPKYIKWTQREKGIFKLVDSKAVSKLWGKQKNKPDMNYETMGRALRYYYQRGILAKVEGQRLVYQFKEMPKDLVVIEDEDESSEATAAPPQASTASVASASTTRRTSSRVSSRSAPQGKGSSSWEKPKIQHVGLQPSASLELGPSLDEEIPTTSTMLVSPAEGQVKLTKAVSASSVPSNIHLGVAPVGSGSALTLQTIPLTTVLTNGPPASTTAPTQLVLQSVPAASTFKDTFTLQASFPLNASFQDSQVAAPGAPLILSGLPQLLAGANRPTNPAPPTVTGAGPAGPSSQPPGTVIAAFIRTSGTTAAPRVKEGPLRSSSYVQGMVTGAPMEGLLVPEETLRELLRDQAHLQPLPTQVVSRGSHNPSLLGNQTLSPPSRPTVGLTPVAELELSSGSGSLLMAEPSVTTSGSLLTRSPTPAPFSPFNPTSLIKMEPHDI
Chain of CRX (O43186 whole entry): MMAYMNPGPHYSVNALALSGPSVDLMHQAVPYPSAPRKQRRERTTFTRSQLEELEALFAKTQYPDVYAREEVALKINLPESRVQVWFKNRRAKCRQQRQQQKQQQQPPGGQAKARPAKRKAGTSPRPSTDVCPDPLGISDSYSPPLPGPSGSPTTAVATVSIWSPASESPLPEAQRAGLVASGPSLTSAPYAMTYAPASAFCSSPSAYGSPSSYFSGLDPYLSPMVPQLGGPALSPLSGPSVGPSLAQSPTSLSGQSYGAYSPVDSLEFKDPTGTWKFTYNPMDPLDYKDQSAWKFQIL

For AAGCGC, the binding signal in the assay with FLI1 was 1.2 fold enrichment (6-mer frequency, TF over GST control); with ELK1, 1.11 fold enrichment (6-mer frequency, TF over GST control); in the assay with GABPA, 1.12 fold enrichment (6-mer frequency, TF over GST control); with ERG, 1.13 fold enrichment (6-mer frequency, TF over GST control); with ELF1 it was 1.15 fold enrichment (6-mer frequency, TF over GST control); with EHF, 1.19 fold enrichment (6-mer frequency, TF over GST control). Further, the binding signal was 1.07 fold enrichment (6-mer frequency, TF over GST control) in the assay with SPI1; 1.23 fold enrichment (6-mer frequency, TF over GST control) with SPIB; 1.19 fold enrichment (6-mer frequency, TF over GST control) with ELK3; 1.14 fold enrichment (6-mer frequency, TF over GST control) with FEV; 1.09 fold enrichment (6-mer frequency, TF over GST control) in the assay with ETV5; 1.08 fold enrichment (6-mer frequency, TF over GST control) with HSF1. For the same sequence, the binding signal is 1.14 fold enrichment (6-mer frequency, TF over GST control) with SPIC; 1.12 fold enrichment (6-mer frequency, TF over GST control) with ELF4; 1.2 fold enrichment (6-mer frequency, TF over GST control) with ELK4; 1.16 fold enrichment (6-mer frequency, TF over GST control) with ELF3; 1.27 fold enrichment (6-mer frequency, TF over GST control) in the assay with CRX; 1.09 fold enrichment (6-mer frequency, TF over GST control) with ETV1.
